“And” between values parts separate entries of the source, which are not always exact repeats. Equal entries are not always repeated. Records with an inconclusive call do not appear. The source made the active and inactive calls. Unless noted, calls come from the whole dose curve; as a rule, active = well fitted curve in the direction sought with a large enough effect in the repeat runs; inconclusive = weak or mixed curves; inactive = no such curve, though single readings can be large; an effect the other way counts as inactive or inconclusive.
Columns and labels:
[1] = qHTS assay to identify small molecule antagonists of the glucocorticoid receptor (GR) signaling pathway - cell viability counter screen (AID 720693); note: nearly all actives have a fitted effect of over 55% in size
[2] = qHTS assay for identifying genotoxic compounds that show differential cytotoxicity against isogenic chicken DT40 cell lines with known DNA damage response pathways - wild type cell line (AID 743012); note: nearly all actives have a fitted effect of over 60% in size; note: potency is the fitted concentration of half-maximal effect
Outline: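 Quantitative HTS on parental DT40 cells: 40 h compound treatment at 37 C/5% CO2, with viability then determined by CellTiter-Glo luminescence. Values serve as the DNA repair-proficient reference for differential cytotoxicity.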

[3] = qHTS assay for identifying genotoxic compounds that show differential cytotoxicity against isogenic chicken DT40 cell lines with known DNA damage response pathways - Rev3 mutant cell line (AID 743014); note: nearly all actives have a fitted effect of over 55% in size; note: potency is the fitted concentration of half-maximal effect
[4] = qHTS assay for identifying genotoxic compounds that show differential cytotoxicity against isogenic chicken DT40 cell lines with known DNA damage response pathways - Rad54/Ku70 mutant cell line (AID 743015); note: nearly all actives have a fitted effect of over 60% in size; note: potency is the fitted concentration of half-maximal effect
[5] = qHTS assay to identify small molecule antagonists of the androgen receptor (AR) signaling pathway - cell viability counter screen (AID 743033; note: nearly all actives have a fitted effect of over 45% in size; note: potency is the fitted concentration of half-maximal effect)
[6] = biological target: Androgen receptor (Homo sapiens) (UniProt P10275); test: qHTS assay to identify small molecule agonists of the androgen receptor (AR) signaling pathway using the MDA cell line (AID 743040; note: nearly all actives have a fitted effect of over 20% in size; note: potency is the fitted concentration of half-maximal effect)
Outline: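 MDA-kb2 breast carcinoma cells stably carrying an MMTV-driven luciferase reporter (AR- and GR-responsive) were seeded and held 5 h at 37C, 0% CO2, then exposed to compounds in DMSO for 16 h. Luminescence was read 30 min after ONE-Glo addition.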

[7] = qHTS assay to identify small molecule antagonists of the thyroid receptor (TR) signaling pathway (AID 743065); note: nearly all actives have a fitted effect of over 55% in size; note: potency is the fitted concentration of half-maximal effect
Outline: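 GH3.TRE-Luc rat pituitary cells carrying two TR response elements driving luciferase were plated for 4 h, given compound plus 1 nM T3 (final), and incubated 23.5 h at 37 C. ONE-Glo luminescence measured reporter inhibition; CellTiter-Fluor fluorescence tracked cytotoxicity.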

[8] = qHTS assay to identify small molecule antagonists of the estrogen receptor alpha (ER-alpha) signaling pathway - cell viability counter screen (AID 743074; calls by dose curve; note: nearly all actives have a fitted effect of over 45% in size)
[9] = qHTS assay to identify small molecule antagonists of the estrogen receptor alpha (ER-alpha) signaling pathway using the BG1 cell line - cell viability counter screen (AID 743081);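 note: compound given together with 17beta-estradiol as the ER stimulus; nearly all actives have a fitted effect of over 45% in size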; note: potency is the fitted concentration of half-maximal effect
Aromatase (Homo sapiens) = Aromatase (Homo sapiens) (UniProt P11511); test: qHTS assay to identify aromatase inhibitors (AID 743083); note: nearly all actives have a fitted effect of over 55% in size; note: potency is the fitted concentration of half-maximal effect
[10] = biological target: Androgen receptor (Homo sapiens) (UniProt P10275); test: qHTS assay to identify small molecule agonists of the androgen receptor (AR) signaling pathway (AID 743036; active = well fitted activation curve with a large enough effect in the signal ratio in the repeat runs, with a control signal flat, not every such curve was filed as active; the % refers to the signal ratio; note: potency is the fitted concentration of half-maximal effect)
Outline: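 Fluorescence from a beta-lactamase FRET substrate served as read-out in AR-UAS-bla GripTite HEK293 cells. Cells were treated with DMSO-dissolved compounds for 16 h at 37C, then with LiveBLAzer B/G substrate for 2 h at room temperature.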

[11] = qHTS assay to identify small molecule antagonists of the androgen receptor (AR) signaling pathway using the MDA cell line - cell viability counter screen (AID 743041; note: nearly all actives have a fitted effect of over 45% in size)
Outline: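 MDA-kb2 AR-luc human breast carcinoma cells (MMTV-luciferase, AR/GR responsive) were treated with compounds plus R1881 agonist for 16 h at 37 °C. Viability was read as CellTiter-Fluor fluorescence in the same wells as the reporter assay.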

[12] = biological target: Androgen receptor (Homo sapiens) (UniProt P10275); test: qHTS assay to identify small molecule antagonists of the androgen receptor (AR) signaling pathway using the MDA cell line (AID 743042; note: nearly all actives have a fitted effect of over 55% in size)
Outline: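 MDA-kb2 cells (human breast carcinoma, stably carrying an MMTV-luciferase reporter responsive to AR and GR) were plated at 3,000 cells/well and preincubated 5 hr at 37C, then given compound plus R1881 agonist for 16 h. ONE-Glo luminescence was read.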

[13] = system: thyroid hormone receptor (rat, GH3 cells); test: qHTS assay to identify small molecule agonists of the thyroid receptor (TR) signaling pathway (AID 743066; calls by dose curve)
[14] = qHTS assay to identify small molecule antagonists of the thyroid receptor (TR) signaling pathway - cell viability counter screen (AID 743064); note: nearly all actives have a fitted effect of over 50% in size; note: potency is the fitted concentration of half-maximal effect
Outline: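 Fluorescence from CellTiter-Fluor, added after 23.5 h exposure at 37 °C, reported viability of GH3.TRE-Luc cells co-treated with compound and 1 nM T3. Measured in the same wells as the luciferase TR readout.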

[15] = biological target: Estrogen receptor (Homo sapiens) (UniProt P03372); test: qHTS assay to identify small molecule antagonists of the estrogen receptor alpha (ER-alpha) signaling pathway (AID 743069; active = well fitted curve in the direction sought with a large enough effect in the signal ratio in the repeat runs, not every such curve was filed as active; the % refers to the signal ratio)
Outline: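 HEK293 cells stably carrying an ER-alpha-UAS-bla beta-lactamase reporter were pre-cultured overnight in 2% charcoal-stripped FBS medium. Test compounds in DMSO were added together with 17beta-estradiol for 18 hr at 37C. Read-out was fluorescence after 2 hr with LiveBLAzer B/G FRET substrate at room temperature.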

[16] = biological target: Estrogen receptor (Homo sapiens) (UniProt P03372); test: qHTS assay to identify small molecule agonists of the estrogen receptor alpha (ER-alpha) signaling pathway (AID 743075; calls by dose curve; note: potency is the fitted concentration of half-maximal effect)
[17] = biological target: Estrogen receptor (Homo sapiens) (UniProt P03372); test: qHTS assay to identify small molecule agonists of the estrogen receptor alpha (ER-alpha) signaling pathway using the BG1 cell line (AID 743079); settings: BG1Luc4E2 cells, ERE-luciferase agonist, 22 h; activation: at 70.3 µM (top of the series); note: nearly all actives have a fitted effect of over 20% in size; note: potency is the fitted concentration of half-maximal effect
[18] = qHTS assay to identify small molecule antagonists of the estrogen receptor alpha (ER-alpha) signaling pathway using the BG1 cell line (AID 743080; calls by dose curve; note: nearly all actives have a fitted effect of over 25% in size)
Outline: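 Antagonist mode: compounds in DMSO were pinned onto BG1-Luc-4E2 cells alongside 17beta-estradiol agonist, incubated 21.5 h, and ERE-driven luciferase measured with ONE-Glo. Cytotoxicity was multiplexed using CellTiter-Fluor fluorescence.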

[19] = biological target: Androgen receptor (Homo sapiens) (UniProt P10275); test: qHTS assay to identify small molecule antagonists of the androgen receptor (AR) signaling pathway (AID 743035; active = well fitted inhibition curve with a large enough effect in the signal ratio in the repeat runs, not every such curve was filed as active; the % refers to the signal ratio)
Outline: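 Cell line: GeneBLAzer AR-UAS-bla GripTite (HEK293). Stimulus: R1881 added after compound. Exposure: 16 h, 37C, 5% CO2. Readout: LiveBLAzer B/G FRET fluorescence after 2 h at room temperature.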

Measured: Potency

Chain of Androgen receptor (Homo sapiens) (P10275 whole entry, looked up): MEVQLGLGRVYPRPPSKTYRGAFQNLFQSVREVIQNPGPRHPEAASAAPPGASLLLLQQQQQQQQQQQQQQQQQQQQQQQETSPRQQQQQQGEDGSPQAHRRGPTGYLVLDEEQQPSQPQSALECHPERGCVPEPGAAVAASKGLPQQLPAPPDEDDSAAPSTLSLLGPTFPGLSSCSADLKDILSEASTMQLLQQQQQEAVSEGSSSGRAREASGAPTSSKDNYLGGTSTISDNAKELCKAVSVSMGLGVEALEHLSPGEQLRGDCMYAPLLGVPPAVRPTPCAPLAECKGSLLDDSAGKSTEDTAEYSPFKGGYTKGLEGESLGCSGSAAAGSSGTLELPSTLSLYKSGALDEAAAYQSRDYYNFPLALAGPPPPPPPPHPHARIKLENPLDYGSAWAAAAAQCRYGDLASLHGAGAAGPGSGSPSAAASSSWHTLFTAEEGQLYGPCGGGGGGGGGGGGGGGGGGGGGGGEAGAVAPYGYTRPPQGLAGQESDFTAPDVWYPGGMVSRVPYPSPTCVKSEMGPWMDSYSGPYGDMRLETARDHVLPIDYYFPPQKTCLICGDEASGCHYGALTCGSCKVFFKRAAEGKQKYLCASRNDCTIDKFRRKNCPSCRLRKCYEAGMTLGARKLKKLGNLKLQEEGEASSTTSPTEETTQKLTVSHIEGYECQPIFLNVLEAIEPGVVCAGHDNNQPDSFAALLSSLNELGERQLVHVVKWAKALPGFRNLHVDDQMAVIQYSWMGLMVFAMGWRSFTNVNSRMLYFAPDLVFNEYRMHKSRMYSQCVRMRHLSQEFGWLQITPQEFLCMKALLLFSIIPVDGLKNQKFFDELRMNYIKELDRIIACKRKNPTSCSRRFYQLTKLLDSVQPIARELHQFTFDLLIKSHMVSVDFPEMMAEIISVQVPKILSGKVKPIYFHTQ
Chain of Estrogen receptor (Homo sapiens) (P03372 whole entry, looked up): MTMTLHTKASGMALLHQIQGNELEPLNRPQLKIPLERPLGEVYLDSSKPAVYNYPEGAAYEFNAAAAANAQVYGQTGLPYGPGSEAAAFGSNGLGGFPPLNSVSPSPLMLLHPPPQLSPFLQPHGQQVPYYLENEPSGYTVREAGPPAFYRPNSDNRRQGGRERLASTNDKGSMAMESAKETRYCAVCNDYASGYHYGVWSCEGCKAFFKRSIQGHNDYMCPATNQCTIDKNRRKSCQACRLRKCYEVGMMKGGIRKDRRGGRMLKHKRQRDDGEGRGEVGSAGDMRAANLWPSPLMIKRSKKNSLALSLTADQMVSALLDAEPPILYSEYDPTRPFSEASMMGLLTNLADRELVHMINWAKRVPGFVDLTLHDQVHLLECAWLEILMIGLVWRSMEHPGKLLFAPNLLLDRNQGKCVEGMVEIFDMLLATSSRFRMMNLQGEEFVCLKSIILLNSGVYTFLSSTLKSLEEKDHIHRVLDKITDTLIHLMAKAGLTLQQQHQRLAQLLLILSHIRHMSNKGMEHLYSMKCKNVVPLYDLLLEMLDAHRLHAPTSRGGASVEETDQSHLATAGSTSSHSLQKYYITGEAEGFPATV
Chain of Aromatase (Homo sapiens) (P11511 whole entry, looked up): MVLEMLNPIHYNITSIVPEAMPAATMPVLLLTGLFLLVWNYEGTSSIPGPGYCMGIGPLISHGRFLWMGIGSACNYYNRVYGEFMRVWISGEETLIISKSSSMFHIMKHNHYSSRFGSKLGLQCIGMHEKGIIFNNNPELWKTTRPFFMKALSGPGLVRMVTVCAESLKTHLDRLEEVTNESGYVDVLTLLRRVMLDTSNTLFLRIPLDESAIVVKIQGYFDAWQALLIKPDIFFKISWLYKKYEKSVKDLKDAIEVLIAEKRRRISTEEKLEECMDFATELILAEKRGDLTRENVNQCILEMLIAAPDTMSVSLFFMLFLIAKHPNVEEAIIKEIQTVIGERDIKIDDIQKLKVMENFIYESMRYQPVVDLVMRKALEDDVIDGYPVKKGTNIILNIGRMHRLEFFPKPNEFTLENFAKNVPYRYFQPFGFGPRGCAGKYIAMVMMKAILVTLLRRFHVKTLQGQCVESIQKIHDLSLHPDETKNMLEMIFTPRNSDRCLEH

Fc1ccccc1[C@@H](F)COC1CCC(Nc2ncnc3[nH]ncc23)CC1 (stereo not given in full)
inactive: [1] | [6] | [8] | [9]
active: [2] 15.4 µM | [3] 17.2 µM | [4] 12.2 µM | [5] 49 µM | [7] 48.6 µM | Aromatase (Homo sapiens) 24.3 µM

C[N+](C)(C)CCOC(N)=O
not listed: [14] | [15] | [16] | [17] | [18] | [19]
inactive: all other assays above

CCCCCCCCCCCCCCCCBr
not listed: [6] | [10] | [12] | [19]
inactive: all other assays above

CC(C)CCCC(=O)O
not listed: [11]
inactive: all other assays above

CO[C@H]1C=CO[C@@]2(C)Oc3c(C)c(O)c4c(O)c(c5c(c4c3C2=O)=NC2(CCN(CC(C)C)CC2)N=5)NC(=O)/C(C)=C\C=C/[C@H](C)[C@H](O)[C@@H](C)[C@@H](O)[C@@H](C)[C@H](OC(C)=O)[C@@H]1C
active: [2] 16.8 µM and 42.3 µM | [3] 23.7 µM and 47.5 µM | [4] 11.9 µM and 30 µM | [14] 29.8 µM | [7] 29.8 µM | [9] 26.6 µM and 53.3 µM
not listed: [11] | [12] | [18]
inactive: all other assays above

CC(=O)[C@H]1CC[C@H]2[C@@H]3C=CC4=CC(=O)CC[C@@]4(C)[C@@H]3CC[C@]12C
active: [2] 4.03 µM | [3] 3.59 µM | [4] 4.52 µM | [6] 9.02 µM
not listed: [7] | [10] | [15] | [19]
inactive: all other assays above

CC(=O)Nc1ccc(N)cc1
not listed: [12] | [14]
inactive: all other assays above

CCCC(=O)O[C@]1(C(=O)COC(=O)CC)CC[C@H]2[C@@H]3CCC4=CC(=O)CC[C@]4(C)[C@H]3[C@@H](O)C[C@@]21C
active: [10] 0.0239 µM | [6] 0.119 µM
not listed: [11] | [12] | [15] | [17] | [18]
inactive: all other assays above

COC(=O)[C@@H]1CC2=CC(=O)CC[C@]2(C)[C@@]23O[C@@H]2C[C@@]2(C)[C@@H](CC[C@@]24CCC(=O)O4)[C@H]13
not listed: [6] | [10] | [12] | [19]
inactive: all other assays above

OCC1CC=CCC1 (stereo not given)
not listed: [10] | [12] | [14]
inactive: all other assays above

Oc1ccc(Nc2ccccc2)cc1
active: [2] 5.45 µM | [3] 6.11 µM | [4] 6.86 µM | [14] 54.5 µM | [7] 43.3 µM | [16] 55 µM [activator] | [17] 30.6 µM
not listed: [12] | [15] | [19]
inactive: all other assays above

CC(C)OCC1CO1 (stereo not given)
not listed: [6] | [10] | [12] | [19]
inactive: all other assays above

O=C(O)c1cccc(O)c1
not listed: [6] | [10] | [12] | [19]
inactive: all other assays above

CC1(C)C2=CCCC(C)(C)[C@]23CC[C@H]1C3
active: [2] 54.5 µM | [3] 43.3 µM | [4] 30.6 µM
not listed: [7] | Aromatase (Homo sapiens) | [12] | [15] | [16] | [17] | [18]
inactive: all other assays above

Reference: PubChem BioAssay (Tox21)
